Source: PubChem BioAssay AID1159580 (chemical genetic matrix, 2015)
Where “and” joins values, the source holds several entries; their conditions need not be identical. Equal values may be shown once. Among all 5,500 compounds or so, about 2,000 (36%) were called active. Inconclusive results (about 18%) are left out. Cut-off read from the data, not from the text of the source: active = normalized growth mostly below about 0.91 (no sharp cut-off); inconclusive = no clear call, values can overlap the other calls; inactive = mostly above about 0.92. The list shows a part of the results.

Assay: chemical genetic growth profiling, strain panel (AID 1159580);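 note: tested at 20 µM; growth read once vehicle control cultures reached saturation at 30 °C; 1 = growth at the plate median or of vehicle wells; lower values mean less growth of the strain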
Conditions: S. cerevisiae deletion strains, growth OD

Measured: normalized growth

COCCc1ccc(OCC(O)CNC(C)C)cc1 (stereo unspecified)
inactive: locus YAL013W, strain DEP1, hits give low values 1.01 | locus YAL021C, strain ccr4, hits give low values 1 | locus YAL026C, strain drs2, hits give low values 1.01 | locus YAL030W, strain snc1, hits give low values 0.988 | locus YAL040C, strain CLN3, hits give low values 0.996 | locus YBL061C, strain skt5, hits give low values 0.989 | locus YBR009C, strain hhf1, hits give low values 0.998 | locus YBR021W, strain FUR4, hits give low values 1.01 | locus YBR023C, strain chs3, hits give low values 0.987 | locus YBR171W, strain sec66, hits give low values 0.986 | locus YBR229C, strain ROT2, hits give low values 1 | locus YBR231C, strain swc5, hits give low values 1.01 | locus YBR279W, strain paf1, hits give low values 1.01 | locus YCL011C, strain gbp2, hits give low values 0.96 | locus YCL016C, strain dcc1, hits give low values 0.966 | locus YCL029C, strain bik1, hits give low values 1.03 | locus YCL061C, strain MRC1 (second series), hits give low values 1 | locus YCL061C, strain MRC1, hits give low values 0.997 | locus YCL069W, strain vba3, hits give low values 0.992 | locus YCR088W, strain abp1, hits give low values 1 | locus YDL005C, strain med2, hits give low values 1 | locus YDL035C, strain GPR1, hits give low values 0.997 | locus YDL040C, strain nat1, hits give low values 1.01 | locus YDL074C, strain BRE1, hits give low values 1.02 | locus YDL101C, strain DUN1, hits give low values 1.02 | locus YDL134C, strain PPH21, hits give low values 1 | locus YDL185W, strain tfp1, hits give low values 1.01 | locus YDL192W, strain arf1, hits give low values 1 | locus YDR001C, strain nth1, hits give low values 0.979 | locus YDR069C, strain doa4, hits give low values 0.991 | locus YDR101C, strain arx1, hits give low values 1.01 | locus YDR137W, strain rgp1, hits give low values 0.942 | locus YDR150W, strain NUM1, hits give low values 1 and 0.986 | locus YDR159W, strain sac3, hits give low values 1.02 | locus YDR162C, strain NBP2, hits give low values 1 | locus YDR195W, strain ref2 0.998 | locus YDR297W, strain sur2, hits give low values 1.02 | locus YDR318W, strain mcm21, hits give low values 1.02 | locus YDR334W, strain swr1, hits give low values 0.942 | locus YDR335W, strain msn5, hits give low values 0.984 | locus YDR363W, strain ESC2, hits give low values 1.02 | locus YDR388W, hits give low values 1.02 | locus YDR392W, strain spt3, hits give low values 0.944 | locus YDR502C, strain sam2, hits give low values 0.997 | locus YEL003W, strain gim4, hits give low values 0.996 | locus YEL037C, strain rad23, hits give low values 0.989 | locus YEL061C, strain CIN8 (second series), hits give low values 0.975 | locus YEL061C, strain CIN8, hits give low values 1.01 | locus YER002W, strain NOP16, hits give low values 0.993 | locus YER015W, strain faa2, hits give low values 0.988 | locus YER016W, strain bim1, hits give low values 0.999 | locus YER110C, hits give low values 1.01 | locus YER111C, strain swi4, hits give low values 1 | locus YER155C, strain BEM2 (second series), hits give low values 1.02 | locus YER155C, strain BEM2, hits give low values 1 | locus YER167W, strain BCK2, hits give low values 0.981 | locus YFR010W, strain ubp6, hits give low values 0.978 | locus YGL078C, strain dbp3, hits give low values 1.01 | locus YGL086W, strain mad1, hits give low values 1 | locus YGL167C, strain pmr1, hits give low values 0.989 | locus YGL173C, strain kem1, hits give low values 1 | locus YGL227W, strain vid30, hits give low values 0.988 | locus YGL240W, strain doc1, hits give low values 1.03 | locus YGL248W, strain PDE1, hits give low values 1.01 | locus YGL253W, strain hxk2, hits give low values 0.983 | locus YGR078C, strain PAC10, hits give low values 1.02 | locus YGR135W, strain pre9, hits give low values 1.01 | locus YGR229C, strain SMI1, hits give low values 1.01 and 1.02 | locus YGR252W, strain gcn5, hits give low values 0.978 | locus YHR013C, strain ard1, hits give low values 0.956 | locus YHR027C, strain rpn1, hits give low values 0.971 | locus YHR030C, strain SLT2, hits give low values 1 and 1.06 | locus YHR079C, strain IRE1 (second series), hits give low values 1.02 | locus YHR079C, strain IRE1, hits give low values 1.07 | locus YHR094C, strain hxt1, hits give low values 1.01 | locus YHR129C, strain ARP1, hits give low values 1.01 | locus YHR142W, strain chs7, hits give low values 0.943 | locus YHR200W, strain rpn10, hits give low values 1.02 | locus YIL066C, strain RNR3, hits give low values 1.01 | locus YIL073C, strain SPO22, hits give low values 1.04 | locus YIL125W, strain kgd1, hits give low values 1.01 | locus YIR030C, strain dcg1, hits give low values 1.02 | locus YJL092W, strain hpr5, hits give low values 0.988 | locus YJL095W, strain BCK1 (second series), hits give low values 0.994 | locus YJL095W, strain BCK1, hits give low values 1.03 and 1.04 | locus YJL115W, strain asf1, hits give low values 0.964 | locus YJL129C, strain trk1, hits give low values 1 | locus YJL134W, strain LCB3, hits give low values 1 | locus YJL154C, strain vps35, hits give low values 0.973 | locus YJL164C, strain tpk1, hits give low values 1.01 | locus YJL166W, strain qcr8, hits give low values 0.981 | locus YJL168C, strain set2, hits give low values 1.03 | locus YJL187C, strain SWE1 (second series), hits give low values 1.03 | locus YJL187C, strain SWE1, hits give low values 1.04 | locus YJR043C, strain POL32, hits give low values 1.01 | locus YJR066W, strain TOR1, hits give low values 1.01
